The list is a sample of the results.
aSyn UTR act – Activators via SNCA 5'UTR binding, MLPCN; alpha-synuclein 5'UTR reporter, activators screen; activity score, % (tested at 7.5 µM), hits read low; 300,000 compounds, 7.1% hits; AID 1814; in the data active = activity score below about -60%
* marks the source's active call; other numbers are inactive results.

SMILES	aSyn UTR act
OCCN1CCN(CC(O)COc2ccc(C34CC5CC(CC(C5)C3)C4)cc2)CC1 (stereo not drawn)	85
CC1=Nc2cc(C(=O)NCC3CCCO3)ccc2Sc2ccc(Br)cc21 (stereo not drawn)	-113*
O=C(Nc1ccc(F)cc1F)c1csc(-c2ccccc2)n1	-95*
CCC(C)NC(=O)c1cc2cc3ccc(OC)cc3nc2o1 (stereo not drawn)	-147*
O=Cc1c(-c2ccccc2)cc2oc3ccccc3cc1-2	-119*
NS(=O)(=O)c1ccc(NC(=O)Nc2ccc3c(c2)OCO3)cc1	-118*
Cc1cc(C)n2nc(-c3ccc(Br)cc3)cc2n1	-122*
CC(=O)NC(CC(=O)Nc1ccc2c(c1)OCCO2)c1ccccc1 (stereo not drawn)	-77*
O=C(Nc1ccc(S(=O)(=O)N2CCOCC2)cc1)c1cc([N+](=O)[O-])ccc1Cl	-67*
CC(=O)c1sc(N/N=C2\CC3CC2C(C)C3(C)C)nc1C (stereo not drawn)	-101*
CCOC(=O)N1CCN(c2nc(-c3ccc(OC)cc3)no2)CC1	-88*
CC(=O)c1ccc(NS(=O)(=O)c2cccc(C)c2)cc1	-127*
CCOc1ccc(N(CC(=O)NCc2ccc(OC)cc2)S(C)(=O)=O)cc1	-81*
O=C(NCCCN1CCOCC1)c1cc(-c2ccccc2)on1	-113*
CCc1nonc1NC(=O)c1oc2cc(Br)ccc2c1C	-113*
N#CCSc1ccc(-c2nc3ccccc3[nH]2)cn1	-239*
COc1ccc(OCc2cc(C(=O)N3CCCN(C(C)=O)CC3)no2)c(Cl)c1	-75*
CN(C)/C=C(\C#N)C(=O)N/N=C/c1ccc(Cl)cc1	-66*
Nc1c(C(=O)Nc2nc3ccccc3s2)sc2nc(-c3cccs3)ccc12	106
Nc1c(S(=O)(=O)c2cccc(Cl)c2)c2nc3ccccc3nc2n1/N=C/c1ccc(O)c(O)c1	89
O=c1oc2cc(O)c(Cl)cc2c2ccccc12	-88*
CCS(=O)(=O)c1ccc2oc(Nc3cccc(OC)c3)nc2c1	-145*
Cc1ccccc1S(=O)(=O)Nc1nc2ccccc2nc1N1CCc2ccccc2C1	-108*
CCOc1ccccc1CNS(=O)(=O)c1ccc(-c2cnc(C3CC3)o2)cc1	74
C/C(=N\NC(=O)c1ccoc1C)c1ccccc1	-127*
SMILES	aSyn UTR act
Cc1ccc(Nc2nnc(SCC(=O)Nc3cccc(S(=O)(=O)N4CCCCC4)c3)s2)cc1	-119*
Brc1ccc2c(c1)OCCOCCOc1cc(Br)ccc1OCCOCCOCCO2	73
C/C(CC(=O)Nc1ccc(F)cc1)=N\NC(=O)c1ccccn1	-64*
COc1ccccc1/C=C/C1(C(=O)NC2CCCC2)CC(=O)N1c1ccccc1 (stereo not drawn)	-138*
Cc1cc(O)c(C2=Nc3ccccc3SC(c3ccc(Cl)cc3)C2)c(=O)o1 (stereo not drawn)	-261*
CCOc1ccccc1NC(=O)c1cc2ccccc2oc1=O	-95*
O=C(NC(=S)NCCc1ccccn1)c1ccccc1	-106*
CCOc1ccc(N=C(C)C2=C(O)c3ccccc3C2=O)cc1	-123*
COc1ccc(C(=O)Nc2cccc(-c3ccc(N4CCOCC4)nn3)c2)cc1	-69*
COc1cc(C2NC(=S)NC(C)=C2C(=O)Nc2ccc(C)cc2)ccc1O (stereo not drawn)	-171*
COc1ccc2cc(CN(CC3CCCO3)S(=O)(=O)c3ccc(C(C)=O)cc3)c(=O)[nH]c2c1 (stereo not drawn)	-78*
COc1ccc(O)c(C(=O)C2c3ccccc3C(=O)N2c2ccc(C)cc2)c1 (stereo not drawn)	-116*
Cc1ccc(N=c2sc(C)c(C)n2C)cc1	-178*
Cc1c(C(=O)NCc2ccoc2)oc2ccc3c(c12)C(=O)CC(C)(C)O3	-464*
Cn1c(CO)cnc1SCC(=O)c1ccc(F)cc1	-65*
Cc1ccc(N=Nc2c(N)n(-c3ccccc3)[nH]c2=O)cc1	-154*
O=C(Nc1ccccc1)Nc1nnc(-c2ccccc2)s1	-162*
C/C(=N\OC(=O)c1ccc(F)cc1)c1sc(-c2ccc(Cl)cc2)nc1C	-211*
Oc1ccc(/C=N/Nc2nccnc2Cl)c(O)c1	88
CC1CC(C)CN(C(=O)c2cc3ccccc3o2)C1 (stereo not drawn)	-70*
Cn1c(-c2ccc(CN3CCCCC3)o2)nc2ccccc21	-89*
O=C1C=C(N2CCCCC2)c2ccccc2C1=O	122
O=C(NC(=S)Nc1cccnc1Cl)c1ccc(F)cc1	-124*
CCCc1ccc(C(=O)NNc2ccccc2F)cc1	-110*
O=C(/C=C/c1cccc([N+](=O)[O-])c1)c1ccc([N+](=O)[O-])o1	71
SMILES	aSyn UTR act
CC(C)(C)C1CCc2c(C(=O)N/N=C/c3cccs3)csc2C1 (stereo not drawn)	-97*
Cc1ccc(C(=O)Nc2cccc(C(=O)NCc3ccco3)c2)cc1	-72*
c1ccc2c(COn3nnc4ccccc43)cccc2c1	-223*
Cn1c(NC(=O)/C=C/c2c(F)cccc2Cl)cc(=O)n(C)c1=O	-172*
S=c1[nH]nc(COc2ccccc2)n1/N=C/C(Cl)=C/c1ccccc1	-129*
CCn1cnc2cc(NCc3nc4ccccc4n3C)ccc21	-108*
CCOC(=O)c1cnc(-n2nc(C)cc2C)nc1NNc1cc(-c2ccccc2)nc(C)n1	93
CC(C)(C)C(=O)N1CCN(c2nc3ccc(Br)cc3s2)CC1	-164*

Bioassay records as filed in PubChem BioAssay.
